GLP1R ag: agonists of human GLP-1 receptor. HEK293 GLP-1R CRE-luciferase, luminescence, 4-6 h; cells express a hypersensitive GLP-1R form. Potency, µM (top dose mostly 45.6 µM), for the others: at the top dose activation, most hits filed as activators. 380,000 compounds, 0.007% hits. AID 624172; further: potency means the concentration at half of the fitted maximal effect; % of control where 0% means no effect
HEK293 tox: cytotoxicity in counter-screen for GLP-1R inverse agonists; HEK293 cAMP-luciferase reporter cells, luminescence, 24 h; Potency, µM (highest dose often 38.3 µM), inactives show top-dose activity change, negative = inhibition, most hits filed as inhibitors; 410,000 compounds, 0.13% hits; AID 624418;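 further: loss of luciferase light is scored as toxicity; potency means the concentration at half of the fitted maximal effect; on the % scale 0 is the no-effect control and ±100 the full control effect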
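Luminescence readout: signal drop marks cytotoxicity. Plated cells grew 12 h at 37 °C, 5% CO2, received 23 nL compound for 24 h, then got luciferase reagent, read after 12 min at RT.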
mIDH1 inhibitor: blocks human mutant IDH1 R132H enzyme. O75874. IDH1-R132H enzyme, NADPH consumption, diaphorase/resazurin fluorescence. Potency, µM (doses to about 76.6 µM), inactives show at the highest dose activity change, negative = inhibition, actives largely listed as inhibitors. 390,000 compounds, 0.093% hits. AID 602179; further: potency means the concentration at half of the fitted maximal effect; on the % scale 0 is the no-effect control and ±100 the full control effect; nearly all actives have a fitted effect of over 65% in size
Target sequence (O75874 whole entry R132H, stated change not applied): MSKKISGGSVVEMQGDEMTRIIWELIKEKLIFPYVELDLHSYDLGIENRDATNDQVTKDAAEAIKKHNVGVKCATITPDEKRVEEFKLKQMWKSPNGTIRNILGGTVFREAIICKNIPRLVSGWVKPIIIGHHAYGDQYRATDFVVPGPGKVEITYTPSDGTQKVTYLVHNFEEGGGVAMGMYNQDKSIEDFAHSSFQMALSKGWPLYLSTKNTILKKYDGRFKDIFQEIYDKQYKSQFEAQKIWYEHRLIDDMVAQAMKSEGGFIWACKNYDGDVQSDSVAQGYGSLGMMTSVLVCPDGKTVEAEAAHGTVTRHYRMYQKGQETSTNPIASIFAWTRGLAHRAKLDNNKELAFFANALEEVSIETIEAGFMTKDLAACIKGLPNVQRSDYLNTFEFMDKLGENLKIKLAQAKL
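IDH1-R132H (0.5 ug/mL dispensed) in pH 7.5 Tris buffer was preincubated 30 min with compound, then given a substrate mix of 0.016 mM NADPH and 2 mM alpha-KG for 80 min at room temperature; remaining NADPH was read by diaphorase/resazurin fluorescence.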
LDHA block: LDHA (human) enzyme inhibition. 480,000 compounds, 0.15% hits. activity change, % (values are at about 110 or 230 µM). P00338. purified LDHA, NADH/diaphorase-resazurin fluorescence; active compounds read low; in the data active means activity change below about -30%; inconclusive means mostly about -25% to -30%;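 further: plate controls were DMSO wells for no effect and wells without enzyme for full effect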
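Resorufin fluorescence (ex540/em590), read at 0 and 20 min after diaphorase/resazurin addition, reports the NADH left after a 5 min room-temperature reaction of 2 nM human LDH5 with 0.06 mM NADH and 0.2 mM pyruvate.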
GLP1R inv ag: GLP-1 receptor (human) inverse agonism | HEK293 GLP-1R CRE-luciferase, luminescence, 24 h; GLP-1R form is constitutively active | Potency, µM (doses to about 38.3 µM), for the others: top-dose activity change, negative = inhibition, most hits filed as inhibitors | AID 624417 | 410,000 compounds, 1.6% hits; further: potency means the concentration at half of the fitted maximal effect; on the % scale 0 is the no-effect control and ±100 the full control effect; nearly all actives have a fitted effect of over 55% in size
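Inverse agonism was detected as reduced cAMP-driven luciferase luminescence after 24 h compound treatment. The cells were HEK293 clones expressing constitutively active human GLP-1R with the reporter. Reporter-only and GPR119 cell lines served as counterscreen controls.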
PTHR1 agonist: activates the human parathyroid hormone receptor PTHR1. Q03431. HEK293 GP2 PTHR1 cells, GloSensor cAMP luminescence, 1 h. Potency, µM (highest dose often 115 µM), for inactives: at the highest dose activation, hits mostly activators. 410,000 compounds, 0.075% hits. AID 743266; further: potency means the concentration at half of the fitted maximal effect; nearly all actives have a fitted effect of over 55% in size
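HEK-293-derived GP2 cells expressing PTHR1 and a GloSensor cAMP reporter, 3,000/well, plated overnight, given luciferin plus IBMX (each 0.5 mM as added) for 1 h at 37 °C, then compound for 1 h at 37 °C. Luminescence was read after 15 min at room temperature.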
* marks the source's active call; other numbers are inactive results; i = inactive; ? = inconclusive; . = not tested or not shown; [ ] = another dose, or the depositor's remark. Sampled rows, rich in hits. Any-hit rate of the full collection: about 1.7%. Unless noted, the call rests on the fitted dose curve; in most records, active means well fitted curve in the direction sought with a large enough effect; inconclusive means small, poorly fitted or top-dose-only effect, or another doubt; inactive means no such curve, though single readings can be large; an effect the other way counts as inactive or inconclusive.

SMILES	GLP1R ag	HEK293 tox	mIDH1 inhibitor	LDHA block	GLP1R inv ag	PTHR1 agonist
Cc1ccccc1-n1c(/C=C/c2c(C)[nH]c3ccccc23)nc2ccccc2c1=O	.	-11%	16%	-6	4µM*	i
CCOC(=O)C(O)(c1ccc(NC(=O)c2ccc(Cl)c(Cl)c2)cc1)C(F)(F)F (centres undefined)	1%	-19%	7%	2	5µM*	-15%
CC12CCC3C(CCC4C/C(=N\O)CCC43C)C1CCC2O (centres undefined)	.	.	.	6	.	.
Cc1[nH]nc2c1C(c1ccc(-c3ccccc3F)o1)SCC(=O)N2 (centres undefined)	.	.	.	-3	.	.
Cc1ccc(CNCCc2c[nH]c3ccccc23)c(C)c1	.	.	.	-11	.	.
Cc1nc2cc(C(F)(F)F)ccc2n1C1CCN(Cc2nnnn2Cc2cccs2)CC1	4%	-7%	-11%	1	?	-19%
O=C(Nc1ccc(Cl)c(Cl)c1)c1cccc(S(=O)(=O)NCc2cccnc2)c1	3%	?	-8%	-8	11µM*	-14%
Cc1cccc(N(CC(=O)NCCSc2ccc(Cl)cc2)S(=O)(=O)c2ccccc2)c1C	.	-5%	-3%	-15	10µM*	i
CCOC(=O)C1(c2ccccc2)CCN(CCC(=O)Nc2cccc(Br)c2)CC1	12%	?	-9%	-3	3.2µM*	-23%
Cc1ccc(-n2nc(C)c3c2NC(=O)CSC3c2ccc(F)cc2)cc1Cl (centres undefined)	.	.	.	9	.	.
Cc1ccc(SCCNC(=O)c2cccc([N+](=O)[O-])c2C)cc1	2%	72%	3%	5	?	-38%
CCCn1cc(C(=O)NCC2CCCN2CC)c2ccccc21 (centres undefined)	.	.	.	19	.	.
CC1CC(=O)C2CCCCC2N1 (centres undefined)	.	.	.	-5	.	.
CCCCCCOc1ccc(CN2CCN(CCO)CC2)cc1	-5%	5%	2%	2	2.5µM*	0%
O=c1oc2ccccc2c(O)c1C(c1ccc([N+](=O)[O-])cc1)c1c(O)c2ccccc2oc1=O	-5%	?	?	-67*	?	i
CCOP(=O)(OCC)C(NC(=O)Nc1ccc(C)c(Cl)c1)c1ccccc1 (centres undefined)	10%	-5%	-11%	-8	?	-4%
[Hg+][c]1ccccc1	-8%	.	.	-62*	.	.
CC(C)(C#CCN1CCCCC1)OCCOC(c1ccccc1)c1ccccc1	3%	?	6%	8	5.6µM*	i
Cc1ccc(NC(=O)N(Cc2ccc3c(c2)OCO3)C2CCN(Cc3ccccc3)CC2)cc1Cl	.	-25%	0%	5	13µM*	-7%
Cn1cc(/C=N/NC(N)=S)c2ccccc21	12%	?	-6%	-2	?	i
CC(Oc1ccc(Cl)cc1)C(=O)O (centres undefined)	.	.	.	0	.	.
COC(=O)C1=C(c2ccc(-c3ccccc3)c(F)c2)C[C@@H]2CC[C@H]1N2C(=O)N1CCCC1	1%	-10%	-10%	1	?	-27%
COc1ccccc1NC(=O)c1cn(C)c2ccccc12	.	.	.	2	.	.
C[C@]12CC[C@H](O)C[C@H]1CC[C@@H]1[C@@H]2CC[C@]2(C)[C@@H](C3=CC(=O)OC3)CC[C@]12O	-10%	?	-8%	-6	0.5µM*	-12%
CC12CCC(O)CC1CCC1C2CCC2(C)C(C3=CC(=O)OC3)C(O)CC12O (centres undefined)	-18%	-2%	3%	-8	?	i
SMILES	GLP1R ag	HEK293 tox	mIDH1 inhibitor	LDHA block	GLP1R inv ag	PTHR1 agonist
C[N+]12CCC(CC1)C(C(O)(c1ccccc1)c1cccs1)C2 (centres undefined)	1%	10%	-4%	-36*	-1%	-10%[57.5 µM]
O=C(NCc1cccnc1)/C(=C\c1ccc(-c2ccc(Br)cc2)o1)S(=O)(=O)c1ccccc1	-39%	?	-24%	-8	1.8µM*	-55%
COc1ccccc1C1SCC(=O)Nc2c1c(C)nn2C (centres undefined)	.	.	.	-15	.	.
COc1ccc(CN2C(=O)NC(=O)/C(=C\c3cccc(OC)c3OC)C2=O)cc1	0%	15%	1%	-31*	1%	i
c1ccc(COc2ncnc3c2ncn3CCCN2CCN(Cc3cccc4ccccc34)CC2)cc1	-7%	?	2%	-1	3.5µM*	-29%
CCN1CCN(c2ncc(C(=O)Nc3cc(Cl)ccc3OC)c3ccccc23)CC1	2%	?	4%	-2	1.8µM*	i
COc1ccc2[nH]c(C)c(CCNCc3cn(C)c4ccccc34)c2c1	-4%	?	8%	-8	2.8µM*	i
O=C(NCc1cccnc1)Nc1ccccc1Cl	2%	?	-5%	-2	19%	6%
OCCSCCSCCO	.	.	.	-2	.	.
Cc1cc(C=C(C#N)C#N)c(C)n1C1CC1	.	.	.	-1	.	.
COc1ccccc1-n1c(-c2ccccc2)nc2ccccc2c1=O	4%	2%	6%	-1	?	i
CC12CCC(O)CC1CCC1C2CCC2(C)C(C3=CC(=O)OC3)CCC12O (centres undefined)	-30%	?	-1%	-3	1.1µM*	i
Cc1ccc(-n2nc(C)c3c2NC(=O)CSC3c2ccsc2)cc1Cl (centres undefined)	.	.	.	0	.	.
C#CCOCCOCCOCCNc1nc(N2CCN(C(=O)CCCCCCCCCCNC(=O)Cn3cc(C[C@@H](C)O)nn3)CC2)nc(N2CCN(C(=O)CCCCCCCCCCNC(=O)[C@H](CCCCN)n3cc(C[C@@H](C)CC)nn3)CC2)n1	-12%	?	4%	1	?	18µM*
Cc1nn(-c2ccc(F)cc2)c2c1C(c1cccnc1)SCC(=O)N2 (centres undefined)	.	.	.	11	.	.
COc1cccc(OP(=O)(Nc2ccccc2)Oc2cccc(OC)c2)c1	7%	?	-6%	-10	10µM*	-31%
COc1ccc2[nH]c(C)c(CCNCc3cccc(C(F)(F)F)c3)c2c1	.	.	.	-4	.	.
CCN(c1ccccc1)S(=O)(=O)c1cccc(C(=O)NCc2cccnc2)c1	4%	-26%	0%	-2	?	i
Cn1ccn(C(F)(F)C(F)F)c1=[Se]	.	.	.	-2	.	.

Compound activity as filed in PubChem BioAssay.
